The supplement of paper PMC10338343
± gives the standard deviation. Whole data set: some 8,200 sequences, median “pre-steady-state target cleavage rate” near 0.024, cut for the highest 2% near 1.3. Many of the other results were omitted from the sample, so the highest values are more common in it than they were.

System: MIWI (PIWIL1) piRISC loaded with L1MC piRNA (30 nt)
Assay: pre-steady-state target cleavage rate (min^-1); MIWI and MILI are mouse PIWI proteins and EfPiwi is from a freshwater sponge; tags in brackets are library labels; higher = faster piRNA-guided slicing of the target
Details: guide: L1MC piRNA 5'p-UAACUAAAUACUAUGCAAGCUGUAGGUCCU
Outline: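 A transcribed, DNA-blocked target RNA library […] was incubated at 33 °C for 0–8 or 0–960 min with 1 nM active affinity-purified piRISC carrying one synthetic guide, in HEPES–potassium acetate buffer with or without 500 nM GTSF1 partner protein. Uncleaved targets were then sequenced and normalised to depth and to weakly complementary targets. Data from three trials were pooled, with k3 capped at 0.0001 min^-1, and a burst-and-steady-state fit yielded the pre-steady-state cleavage rate.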

[1] = auxiliary factor: 500 nM mouse GTSF1
[2] = auxiliary factor: none (no GTSF1)
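Also: 1 nM active piRISC with 0.1 nM target library at 33 °C single turnover.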

Sequence | pre-steady-state target cleavage rate [1] | pre-steady-state target cleavage rate [2]
AGGACCUACAGCUUGCUUAGAAUUUAGUUA | 0.377 ± 0.04 | 0.00929 ± 0.0032
UCCUGCUACAGCUUCCAUAGAAUUUAGUUA | 0.0338 ± 0.013 | 
UCCUGGAUCAGCUUGCAUAGUAAUUAGAUA | 0.216 ± 0.036 | 0.0126 ± 0.0029
AGGACCUACAUCUUGCAUAGUAUUUAGUUA | 1.39 ± 0.036 | 0.0767 ± 0.012
UCGACCUACAGGUUGCAUAGUAUUUACAAA | 0.183 ± 0.026 | 
UCCUGGUACAGCUUGCAUAGUUAUUAGUAA | 0.0627 ± 0.017 | 0.00413 ± 0.0036
UCGACCUACAGCUUGCAUAGUAAUAAGUUA | 0.444 ± 0.047 | 
UCCAGCUACAGCUUGGAUAGUAUUUAGUUA | 1.31 ± 0.12 | 0.0456 ± 0.0069
UCGACCUACAGCUUGCCUAGUAUUUAGUUA | 1.14 ± 0.046 | 0.0457 ± 0.0085
UCCUCCUACAGCUUGCAUUGAAUUUAGUUA | 0.183 ± 0.018 | 0.00617 ± 0.0025
UCCUGCUACAGCUUGGUUAGUAUUUACAAA | 0.0104 ± 0.0047 | 
UCGACCAACAGCUUGCAUAGUAUUUAGAUA | 0.54 ± 0.029 | 0.0297 ± 0.0066
UCCUGGUACAGCCUUGCAUAGUAUUUAGUUA | 0.594 ± 0.049 | 0.0422 ± 0.0091
UGGAGGAACAGCUUGCAUAGUAUUUAGAAA | 0.364 ± 0.037 | 0.00934 ± 0.004
UCCUGCUUCAGCUUGCAUAGUAUUUAGUAA | 0.537 ± 0.036 | 0.0275 ± 0.0068
UCCUGGAUCAGCUUGCAUAGAAUUUAGUUA | 0.258 ± 0.028 | 0.0291 ± 0.0088
UCGACCUACUGCUUGCAUAGUAUUUAGUAA | 0.797 ± 0.036 | 0.0434 ± 0.0074
UCCUGCAACAGCUUGCAUAGUAUUUAGUAA | 1.22 ± 0.083 | 0.0736 ± 0.021
UCGAGGAACAGCUUGCAUAGUAUUUAGUUA | 1.02 ± 0.076 | 0.057 ± 0.011
UCGUCCUUCAGCUUGCAUAGUAUUUAGUUA | 1.41 ± 0.038 | 0.0596 ± 0.01
UCCUGCUACAGCUUGCAUAGAUUUUAGAAA | 0.00439 ± 0.0033 | 
UCCUGGUACAGCUUGCAUAGUAUUUAGCUA | 0.00692 ± 0.0039 | 
UCGACGAACAGCUUGCAUAGUAUUUAGUUA | 1.38 ± 0.049 | 0.0836 ± 0.015

Sequence | pre-steady-state target cleavage rate [1] | pre-steady-state target cleavage rate [2]
UGCACCUACAGCUUGCAUAGUAUUUAGUUA | 1.22 ± 0.11 | 0.0865 ± 0.017
UCCACCUACAGCUUGCAUAGUAUUAAGAAA | 0.351 ± 0.054 | 
UCCACGAUCAGCUUGCAUAGUAUUUAGUAA | 1.09 ± 0.079 | 0.0387 ± 0.009
AGCACCUACAGCAUGCAUAGUAUUUAGUUA | 1.02 ± 0.13 | 0.0663 ± 0.022
UCCACCUACUGCUUGCAAAGUAUUUAGUUA | 0.623 ± 0.025 | 0.0305 ± 0.0052
UCCUGGUACAGCUUGCAUGGUAUUUAGUUA | 0.891 ± 0.058 | 0.0741 ± 0.018
UCCUGGUACAGCUUGCAUAGUAUUUUGAUA | 0.166 ± 0.031 | 0.00994 ± 0.0034
UGGACCUCCAGCUUGCAUAGUAUUUAGUUA | 1.39 ± 0.054 | 0.08 ± 0.014
UCCUGGUUCAGCUUGCAUAGUAUUUACUUA | 0.18 ± 0.041 | 0.0237 ± 0.0048
UCCUGGAUGAGCUUGCAUGGUAUUUAGUUA | 0.743 ± 0.043 | 0.0817 ± 0.02
UCCUGGAUGAGCUUGCUAUGUAUUUAGUUA | 0.00494 ± 0.0027 | 0.00308 ± 0.0029
UCCUGGAUGUCGAACGUAUCUAAUUAGUAA |  | < 0.0001
UCCACCUACAGCUUGCAUUGUAUUUACAAA | 0.112 ± 0.024 | 
AGCACCUACAGCUUGGAUAGUAUUUAGUUA | 0.99 ± 0.049 | 0.0433 ± 0.0065
UCCUGGAACAGCUUGGAUAGUAUUUAGUUA | 1.18 ± 0.043 | 0.0808 ± 0.015
UGCACCUACAGCUUGCAUAGUAUUUUGUUA | 0.852 ± 0.083 | 0.0692 ± 0.015
UCGACCAACAGCUUGGAUAGUAUUUAGUUA | 1.67 ± 0.045 | 0.0693 ± 0.011
AGGACCACAGCUUGCAUAGUAUUUAGUUA | 1.29 ± 0.066 | 0.0967 ± 0.019
UGGCCUACAGCUUGCAUAGUAUUUAGUUA | 1.46 ± 0.076 | 0.0761 ± 0.014
UCCACCUUCAGCUUGCUUAGUAUUUAGUUA | 1.16 ± 0.037 | 0.0231 ± 0.005
UCCACCUACAGCUUGGAUAGUAUUUUCAAA | 0.0295 ± 0.012 | 
UCCUCCUACAGCUUGCAUUGUAUUUAGUUA | 0.952 ± 0.034 | 0.0245 ± 0.0055
UCCUGCUACGAGCUUGCAUAGUAUUUAGUUA | 0.717 ± 0.073 | 0.0315 ± 0.0066

Sequence | pre-steady-state target cleavage rate [1] | pre-steady-state target cleavage rate [2]
UAGACCUACAGCUUGCAUAGUAUUUAGUUA | 1.31 ± 0.043 | 0.0672 ± 0.011
UCCACGUACAGCUUGCAUAGAAUUUAGUUA | 0.412 ± 0.022 | 0.0297 ± 0.0084
AGGACCUUCAGCUUGCAUAGUAUUUUCAAA | 0.311 ± 0.038 | 0.00593 ± 0.0032
UCCUGCAACAGCUUCCAUAGUAUUUAGUUA | 0.0524 ± 0.015 | 
UCCUGCUACAGGUUGCAUAGUAUUUACAAA | 0.117 ± 0.028 | 
UCCUGGAUGUGCUUGCAUGGUAUUUAGUUA | 0.209 ± 0.02 | 0.0348 ± 0.0072
UCCUGGAACAGCUUGCAAAGUAUAUAGUUA | 0.459 ± 0.037 | 0.0164 ± 0.0061
UCCUCCUACACCUUCCAUAGUAUUUAGUUA | 0.0661 ± 0.024 | 
UGGACCUACAGCUUGCAUAGUAUUUCGUUA | 0.411 ± 0.054 | 0.0397 ± 0.0067
AGGACCUACAGCUUGCAAUGUAUUUACAAA | 0.0775 ± 0.019 | 
UGCACCUACAGCUAGCAUAGUAUUUAGUUA | 1.22 ± 0.097 | 0.0194 ± 0.0043
UCCACCUACAGCUUUGCAUAGUAUUUAGUUA | 0.885 ± 0.054 | 0.0278 ± 0.0062
UCGACCUAGAGCUUGGAUAGUAUUUAGUUA | 1.25 ± 0.042 | 0.0475 ± 0.0077
UCCUGCGACAGCUUGCAUAGUAUUUAGUUA | 1.19 ± 0.06 | 0.0863 ± 0.017
UCCAGGAACAGCUUGCAUAGUAUUUAGUAA | 0.57 ± 0.047 | 0.0391 ± 0.0081
UCGACCUACAGCUUGCAUUAGUAUUUAGUUA | 0.264 ± 0.082 | 
UGGUCGUACAGCUUGCAUAGUAUUUAGUUA | 1.33 ± 0.056 | 0.073 ± 0.0095
UCGACCGACAGCUUGCAUAGUAUUUAGUUA | 1.41 ± 0.05 | 0.0741 ± 0.012
AGGACCUACAGCUUGAUAGUAUUUAGUUA | 1.21 ± 0.082 | 0.0133 ± 0.0041
UCGACCUACAGCUUACAUAGUAUUUAGUUA | 1.59 ± 0.062 | 0.0382 ± 0.0069
UGGACGUACAGCUUGGAUAGUAUUUAGUUA | 1.4 ± 0.054 | 0.0597 ± 0.01
UCCUGCAUACAGCUUGCAUAGUAUUUAGUUA | 1.63 ± 0.12 | 0.0686 ± 0.013
AGAGACCUACAGCUUGCAUAGUAUUUAGUUA | 1.46 ± 0.067 | 0.091 ± 0.017

Sequence | pre-steady-state target cleavage rate [1] | pre-steady-state target cleavage rate [2]
UCCUCCUUACAGCUUGCAUAGUAUUUAGUUA | 1.3 ± 0.052 | 0.0583 ± 0.011
UCCUGGAUGAGCUUGCAUAGUAAUUAGAUA | 0.136 ± 0.034 | 0.00679 ± 0.0036
UGGACCUACAGCUUGGAUAGUAUUUAGAAA | 0.342 ± 0.047 | 0.0107 ± 0.003
UCCACCUACAGCUUGGAAAGUAUUUAGUUA | 1.01 ± 0.03 | 0.00576 ± 0.0018
AAGACCUACAGCUUGCAUAGUAUUUAGUUA | 1.69 ± 0.062 | 0.0921 ± 0.015
UGGACCUACAGCUUUCAUAGUAUUUAGUUA | 0.593 ± 0.032 | 0.0286 ± 0.0052
UCCACCAACAGCUUGGAUAGUAUUUAGUUA | 1.36 ± 0.056 | 0.0553 ± 0.01
UGGUCCUACAGCUUGCUUAGUAUUUAGUUA | 1.21 ± 0.035 | 0.0478 ± 0.0087
UCCUGGAUCAGGUUGCAAAGUAUUUAGUUA | 0.391 ± 0.036 | 0.0061 ± 0.0023
UCCACCUACAGCUUGGUAAGUAUUUAGUUA | 0.0619 ± 0.011 | 
UCCUGGAUGUGCAUGCAUAGUAUUUAGUUA | 0.13 ± 0.014 | 0.00793 ± 0.0025
UCGACCUACAGCUUGCAUAGUAUUUUGUUA | 0.921 ± 0.043 | 0.0471 ± 0.0091
UCCACCUACGCUUGCAUAGUAUUUAGUUA | 0.998 ± 0.04 | 0.0451 ± 0.0077
UCGACUACAGCUUGCAUAGUAUUUAGUUA | 1.3 ± 0.049 | 0.0713 ± 0.012
UCCUGGUUCAGCAUGCAUAGUAUUUAGUUA | 0.93 ± 0.036 | 0.0172 ± 0.0043
UCCUGCUACUGCUUGCAUAGUAUAUAGUUA | 0.226 ± 0.024 | 0.0142 ± 0.0034
UCGACCUACAGCUUGCAAAGUAUAUAGUUA | 0.855 ± 0.055 | 0.0157 ± 0.0033
UCGUGGUACAGCUUGCAUAGUAUUUAGUUA | 1.23 ± 0.038 | 0.0818 ± 0.014
UGGACCUACAGACUUGCAUAGUAUUUAGUUA | 1.13 ± 0.1 | 0.0446 ± 0.0075
UCGACCUACAGUUGCAUAGUAUUUAGUUA | 0.955 ± 0.065 | 0.00747 ± 0.0023
